# High-throughput results from PubChem.
# HT1080 IDH1KD tx = kills HT-1080 cells with IDH1 knockdown; HT-1080 IDH1 knockdown viability, ATP luminescence, 48 h; Potency, µM (titrated, usually from 46.1 µM), for the others: top-dose activity, negative = toxicity, hits mostly cytotoxic; 2% of 360,000 active; AID 686971;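 further: potency means the concentration at half of the fitted maximal effect; 0% = DMSO wells and -100% = cell-free medium wells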
#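 IDH1KD HT-1080 cells, 750/well, RPMI + 5% FBS; compound pinned after 2 h settling; 48 h, 37 °C; CellTiter-Glo luminescence; % activity normalised to DMSO and no-cell wells; curves fitted, classed by r2 and efficacy.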
# HT1080-NT tox = kills 2HG-producing HT-1080-NT fibrosarcoma cells | HT-1080-NT fibrosarcoma viability, CellTiter-Glo ATP luminescence, 48 h | Potency, µM (titrated, usually from 46.1 µM), for inactives: top-dose activity, negative = less viability, actives largely listed as cytotoxic | 1.6% of 360,000 active | AID 686970;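 further: NT is the 2HG producing partner of a matched IDH1 knockdown line; potency means the concentration at half of the fitted maximal effect; 0% = DMSO-treated cells and -100% = media-only wells without cells; nearly all actives have a fitted effect of over 55% in size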
#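 Compounds were tested in concentration-response format on HT-1080-NT cells for 48 hours at 37 degrees C. Cell viability came from CellTiter-Glo luminescence; curves were classified by r2, response magnitude and activity.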
# IL-1B inflam inh = inflammasome signaling inhibition, IL-1 beta readout. THP-1 LPS/ATP IL-1B secretion, AlphaLISA, 16 h; active compounds read low. activity change, % at 57.5 µM. AID 743279. 4.7% of 360,000 active; in the data active means activity change below about -50%; inconclusive means mostly about -30% to -49%
#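 Secreted IL-1B measured by AlphaLISA bead assay after 16 h compound exposure of THP-1 cells; compounds (final up to 57.5 uM) added 1 h before LPS (250 ng/mL) and ATP (1.25 mM) stimulation; lower signal means less secretion.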
# DT40 TDP1 no CPT = qHTS for Inhibitors of human tyrosyl-DNA phosphodiesterase 1 (TDP1): qHTS in cells in absence of CPT | DT40 Tdp1-/- hTDP1 cells, no CPT, ATP luminescence, 48 h | 15% of 420,000 active | Potency, µM (titrated, usually from 46.2 µM), without a hit: at the top dose activity change, negative = growth inhibition, hits mostly inhibitors; further: potency means the concentration at half of the fitted maximal effect; nearly all actives have a fitted effect of over 55% in size
#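 Growth kinetics read by CellTiter-Glo luminescence after ≥48 hr at 37 °C. Cells: DT40 Tdp1-/- stably carrying human TDP1, 400 per well, compound exposure in the absence of CPT (DMSO vehicle).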
# ELG1 DNA repair = ELG1-dependent DNA repair inhibition. HEK293T ELG1-luciferase reporter, luminescence, 16 h; DNA damage induced by 5-fluorouridine. Potency, µM (titrated, usually from 46.1 µM), for the others: at the top dose activity change, negative = inhibition, usual class: inhibitors. 2.3% of 330,000 active; further: potency means the concentration at half of the fitted maximal effect; nearly all actives have a fitted effect of over 55% in size
#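 Overnight (16 hr) co-exposure of 2,000 cells/well to 5-fluorouridine and compound at 37 °C preceded detection. Luciferase was quantified via ONE-Glo luminescence; loss of signal denotes inhibition.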
# TDP1 cell CPT = growth inhibition of DT40 Tdp1-/-;hTDP1 cells with camptothecin (screen for TDP1 inhibitors); chicken DT40 Tdp1-/-;hTDP1 cells + 20 nM CPT, ATP luminescence, 48 h; Potency, µM (doses to about 46.2 µM), without a hit: at the top dose activity change, negative = growth inhibition, most hits filed as inhibitors; 12% of 420,000 active; further: potency means the concentration at half of the fitted maximal effect; nearly all actives have a fitted effect of over 55% in size
#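 Cell growth measured by CellTiter-Glo luminescence after a minimum 48 h, 37 C compound exposure with 20 nM CPT in Tdp1-knockout DT40 cells stably expressing hTDP1, seeded 400/well; qHTS titration format.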
# Starred values were filed as active, the others as inactive; ? = inconclusive; nt = not tested or not shown; [ ] = another dose, or the depositor's remark. Rows were chosen to be rich in hits. Some 19% of all compounds tested hit in one or more screens of this group. Unless noted, the call rests on the fitted dose curve; in most records, active means well fitted curve in the direction sought with a large enough effect; inconclusive means small, poorly fitted or top-dose-only effect, or another doubt; inactive means no such curve, though single readings can be large; an effect the other way counts as inactive or inconclusive. Unless noted, on the % scale 0 is the no-effect control and ±100 the full control effect.
SMILES,HT1080 IDH1KD tx,HT1080-NT tox,IL-1B inflam inh,DT40 TDP1 no CPT,ELG1 DNA repair,TDP1 cell CPT
CCOc1ccc2c(c1)C(C)=CC(C)(C)N2S(=O)(=O)c1ccc(NC(C)=O)cc1,1.8µM*,3.7µM*,66,1.3µM*,?,1µM*
Fc1ccccc1/C=N/Nc1nc2ccccc2o1,22%,23%,-9,-2%,?,?
COC(=O)c1ccc(NC(=O)CC2C(=O)N(c3ccccc3)C(=O)N2Cc2cccs2)cc1 (configuration not stated),nt,nt,nt,18µM*,nt,16µM*
O=C(O)c1ccc(Oc2ccc(S(=O)(=O)c3ccc(C(=O)O)c(C(=O)O)c3)cc2)cc1,7%,1%,-12,0%,-14%,2%
O=C(c1noc2c1CCCCC2)N1CCN(c2cccc(C(F)(F)F)c2)CC1,nt,nt,nt,16µM*,nt,?
O=C(Cc1csc(-c2ccccc2)n1)Nc1ccc(C(F)(F)F)cc1,-7%,-7%,10,?,1%,-30%
Cc1nc(C)n(CCNC(=O)c2ccco2)n1,-2%,-2%,-3,-3%,7%,2%
COc1ccc(S(N)(=O)=O)cc1C(=O)OCC(=O)N1CCCC(C)C1 (configuration not stated),8%,2%,3,-4%,?,0%
COc1cc(/C=N/NC(=O)c2ccc(COc3cc(C)ccc3C(C)C)cc2)cc(OC)c1O,21µM*,21µM*,-5,13µM*,5%,16µM*
CCOC(=O)Cc1csc(NC(=O)c2ccc(S(=O)(=O)N3CCCC3)cc2)n1,-1%[9.24 µM],?,-54*,?,?,?
CC(=O)Nc1ccc(-c2ccnc3c2CC(C)(C(=O)NCC2CC2)O3)cc1 (configuration not stated),13%,18%,18,?,nt,-25%
CC1=NN(Cc2ccccc2)C(=O)C1C(c1ccccc1)C(C#N)C#N (configuration not stated),-11%,-16%,-3,26µM*,?,21µM*
Cc1ccc(O)c(NC(=O)c2ccco2)c1,-5%,-14%,-3,-17%,?,?
Cc1ccccc1OCC(=O)Nc1ccccc1OCc1cc(=O)n2ccccc2n1,nt,nt,nt,-5%,nt,-9%
CCOC(=O)C1=C(CSc2nc(-c3ccccc3)ccc2C#N)OC(N)=C(C#N)C1c1ccc(OC)cc1 (configuration not stated),-2%,4%,30,9.2µM*,?,8.2µM*
COc1ccc(CN(C)C[C@H]2Oc3c(NC(=O)Nc4ccccc4)cccc3C(=O)N([C@H](C)CO)C[C@@H]2C)cc1,-3%,-7%,-7,29µM*,?,16µM*
N#Cc1nc(COc2ccccc2Cl)oc1NCc1ccco1,1%,-7%,?,?,-5%,?
COc1cccc(-c2nc(CS(=O)(=O)CC(=O)NC3CCCCCC3)c(C)o2)c1,-9%,2%,-1,-14%,?,?
COc1ccc(NC(=O)C(=O)NCCc2csc3nc(-c4ccccc4F)nn23)cc1OC,nt,nt,nt,3%,nt,0%
Cc1cc(C)c2c(=O)c3c(oc2c1)C(=O)N(Cc1ccc(F)cc1)C3c1cccc(O)c1 (configuration not stated),nt,nt,nt,12µM*,nt,23µM*
CCOC(=O)C1CCCN(c2nc3ccccc3nc2C(C#N)C(=O)OCC)C1 (configuration not stated),-28%,?,-29,23µM*,?,?
COc1ccc(Cl)cc1NS(=O)(=O)c1c(C)[nH]c(=O)[nH]c1=O,15%,6%,4,?,-1%,0%
Cc1ccc(C(=O)NC(=S)NNC(=O)COc2ccc([N+](=O)[O-])cc2)cc1,-17%,-17%,44,15µM*,?,?
CCOC(=O)c1nnc(-c2ccccc2)nc1Sc1c(Cl)cccc1Cl,21µM*,?,-116*,16µM*,3%,21µM*
COc1ccccc1CN(C)C(=O)c1cc(-c2cc(OC)c(OC)c(OC)c2)nc2ccccc12,18µM*,15µM*,?,10µM*,5.8µM*,23µM*
SMILES,HT1080 IDH1KD tx,HT1080-NT tox,IL-1B inflam inh,DT40 TDP1 no CPT,ELG1 DNA repair,TDP1 cell CPT
O=C(COc1ccccc1[N+](=O)[O-])NCC1(N2CCOCC2)CCCCC1,16%,10%,-26,21µM*,?,?
C=CCOc1ccc(C2=NO[C@@H]3[C@@H]4C[C@@H]([C@H]5C(=O)N(C)C(=O)[C@@H]45)[C@H]23)cc1,-3%,-2%,13,-18%,?,-20%
O=C(Nc1ccc(Cl)cc1Cl)[C@@H]1CC=C[C@@H]2CCN(Cc3ccccc3)C(=O)[C@@H]21,nt,nt,nt,?,nt,10µM*
COc1ccc(/C=C2\N=C(c3ccc(C)cc3)OC2=O)cc1,7%,6%,4,-4%,-10%,3%
Cc1ccc(NC(=O)c2cc(N3CCOCC3)nc3ccccc23)cc1,?,10µM*,-5,?,15µM*,23µM*
Cc1cc(Br)ccc1NC(=O)C1CCN(S(=O)(=O)c2ccc(Br)s2)CC1,nt,nt,nt,-29%,nt,-12%
O=C(O)CCC(=O)Nc1sc2c(c1C(=O)NC1CCCC1)CCCC2,14%,12%,1,-23%,-3%,-3%
Cc1ccc(-n2ncc(C(=O)N3CCN(C(=O)c4ccco4)CC3)c2C2CCN(C(=O)OC(C)(C)C)CC2)cc1,nt,nt,nt,-10%,nt,-3%
O=C(CN(Cc1ccc(Cl)cc1)C(=O)c1csnn1)NCc1ccccc1,1%,-7%,-9,-23%,-9%,-21%
COc1ccccc1CN1CCNC(=O)C1CC(=O)NCc1cn(C)nc1C (configuration not stated),6%,13%,29,-1%,-14%,-4%
CNc1nc(-c2ccccc2)c(-c2ccccc2)s1,4%,1%,nt,?,nt,?
CCC/C=N/Nc1nnc(Cc2ccc(OC)c(OC)c2)c(=O)[nH]1,-17%,-20%,18,12%,2%,-3%
Cc1ccc(NC(=O)c2ccc(F)cc2)cc1S(=O)(=O)N1CCCCCC1,-13%,-16%,?,-29%,16µM*,?
O=C(NCC(=O)N(c1cccc(F)c1)C(C(=O)NC1CCCC1)c1cccnc1)c1cccs1 (configuration not stated),8%,4%,19,-3%,-2%,-3%
NC(=O)c1cc([N+](=O)[O-])c(Cl)cc1NCc1ccccn1,-3%,2%,-7,26µM*,2%,?
